The campaign covered roughly 350,000 compounds. About 31,000 (8.9%) were called active. Inconclusive results (about 15%) are left out. Shown is part of a subset that was picked to be rich in actives. A number with no mark means an inactive call. Calls follow the shape of the dose curve; as a rule, active = well fitted inhibition curve with a large enough effect; inconclusive = small, poorly fitted or top-dose-only effect; inactive = no such curve, though single readings can be large or run the other way.
Biological target: Histone-lysine N-methyltransferase EHMT2 (Homo sapiens) (UniProt Q96KQ7)
Assay: qHTS Assay for Inhibitors of Histone Lysine Methyltransferase G9a; also: nearly all actives have a fitted effect of over 75% in size
Details: G9a H3K9 monomethylation, AlphaScreen, 2 h; series mostly up to 59 µM; activity, negative = inhibition: at the top concentration
Procedure, shortened: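 Readings reflect AlphaScreen signal from monomethyl-H3K9 antibody detection. HMT at 20 nM; substrate b-H3K9 500 nM; cofactor SAM 20 uM; 2 h RT reaction; compounds tested as titrations in qHTS with 15 min preincubation.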
% is scaled to controls: 0 for no effect and ±100 for the full control effect; potency is read from the fitted curve at half-maximal effect.

Chain of Histone-lysine N-methyltransferase EHMT2 (Homo sapiens) (Q96KQ7 913-1193 limits assumed): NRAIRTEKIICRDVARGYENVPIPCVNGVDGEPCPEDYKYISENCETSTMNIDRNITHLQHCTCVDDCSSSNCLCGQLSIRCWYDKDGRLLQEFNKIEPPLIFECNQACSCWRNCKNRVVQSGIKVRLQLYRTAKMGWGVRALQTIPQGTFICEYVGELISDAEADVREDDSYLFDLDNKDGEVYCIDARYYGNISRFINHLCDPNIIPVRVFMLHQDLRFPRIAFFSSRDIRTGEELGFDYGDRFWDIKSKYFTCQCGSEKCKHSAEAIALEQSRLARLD

Structure (SMILES) | activity, negative = inhibition | Potency
Cc1cccc(C)c1Nc1c(-c2ccccc2O)nc2ncccn12 | -7.84% [at 12.7 µM] | –
C=CCc1cccc2cc(C(=O)OCC)c(=O)oc12 | 19.5% [at 102 µM] | –
O=C(O)c1ccc(NS(=O)(=O)c2ccc3c(c2)C(=O)c2cc(S(=O)(=O)Nc4ccc(C(=O)O)cc4)ccc2-3)cc1 | – | 50.1 µM (active)
CCc1nnc(NC(=O)c2c(O)c3c([nH]c2=O)CCCC3)s1 | 27.8% | –
Cc1cc(C)cc(OCC(=O)Nc2c(C(=O)c3ccccc3)oc3ccccc23)c1 | -0.593% | –
CCN(CC)P(=O)(/C(Cl)=C\Nc1c(C)n(C)n(-c2ccccc2)c1=O)N(CC)CC | – | 31.6 µM (active)
CCc1ccccc1NC(=O)Cn1c(=O)n(-c2cccc(C)c2)c(=O)c2c1c1cc(OC)ccc1n2C | 0.155% | –
COc1ccc(C(C)(C)C)cc1NC(=O)CCN1C(=O)C2CCCCC2C1=O (stereo unspecified) | -24.5% [at 12.7 µM] | –
CSc1nc(-c2ccccc2Cl)nc2c1Cc1c(CO)cnc(C)c1O2 | -46.3% | –
Cc1ccnc(NS(=O)(=O)c2ccc(NC(=O)c3oc4ccccc4c3C)cc2)n1 | – | 25.1 µM (active)
O=C(Cc1ccc(S(=O)(=O)N2CCOCC2)s1)N1CCN(c2ccc(C(F)(F)F)cc2[N+](=O)[O-])CC1 | 5.52% [at 0.501 µM] | –
CCOc1ccc2nc(Nc3nc4ccc(NC(C)=O)cc4s3)sc2c1 | -13.6% | –
CCCCCn1c(CCNC(=O)c2ccc(F)cc2)nc2ccccc21 | 5.58% | –
CCN1CCN(CCCNC(=O)c2ccc3c(c2)sc2nc(-c4ccc(OC)cc4)cn23)CC1 | -7.7% | –
Cc1ccc(OCC(=O)N2CCN(S(=O)(=O)c3ccc(Cl)s3)CC2)cc1C | 6.17% [at 2.33 µM] | –
Cc1ccc(Cl)cc1N1CCN(C(=O)C2CCC(CNS(=O)(=O)c3cccs3)CC2)CC1 (stereo unspecified) | -36.1% | –
O=C(Nc1cccnc1Cl)c1cc(-c2ccccc2O)on1 | 11.2% [at 102 µM] | –
Cc1ccc(CSc2nc3ccsc3c(=O)n2CCC(C)C)cc1 | 65.3% | –
CC1CC(C)CN(CCOc2cccc3ccccc23)C1 (stereo unspecified) | 17.4% [at 2.33 µM] | –
C=CCOc1ccc(C(=O)Nc2ccccc2C(=O)N2CCCC2)cc1 | 0.754% [at 102 µM] | –
COc1ccc(CCN2C(=O)N(c3cccc(OC)c3)C(=O)C2CC(=O)Nc2ccccc2)cc1 (stereo unspecified) | -26.4% | –
Cc1cccc(COc2ccccc2/C=N/Nc2ccc([N+](=O)[O-])cc2)c1 | – | 2.51 µM (active)
C=CCN1CN(S(=O)(=O)c2ccc(OC)cc2)c2nc3ccccc3nc21 | – | 7.08 µM (active)
O=[N+]([O-])c1ccc(N2CCN(CC(O)COc3ccccc3)CC2)cc1 (stereo unspecified) | -0.815% [at 102 µM] | –

Structure (SMILES) | activity, negative = inhibition | Potency
O=C(CSc1cn(CC(=O)N2CCOCC2)c2ccccc12)Nc1ccccc1 | 2.17% | –
Cc1cc(C)cc(OCC(=O)OCC(=O)NC2CCCC2)c1 | -28.2% [at 2.33 µM] | –
COc1ccc(Cn2ccn(CC(=O)Nc3cc(C)ccc3C)c(=O)c2=O)cc1 | -6.02% | –
C=CCc1c(C)nc2cc(-c3ccccc3)[nH]n2c1=O | 35% | –
O=c1oc2ccc(C#CC3(O)CCCCC3)cc2cc1-n1cc(-c2ccsc2)nn1 | -0.586% [at 0.501 µM] | –
CC1CCC(N2CC(=O)N(CCC3=CCCCC3)C(c3ccc(F)cc3)C2=O)CC1 (stereo unspecified) | 8.16% | –
CCCCOc1ccc(CN2C(=O)C(=O)c3cc(Br)cc(C)c32)cc1OC | – | 6.31 µM (active)
O=C(NCC#CCSc1nnc(-c2cccc3ccccc23)o1)c1cccs1 | – | 3.16 µM (active)
CCOc1cc(N2CCOCC2)c(OCC)cc1NC(=O)COc1cccc2cccnc12 | 16.3% | –
CN1CCCN(S(=O)(=O)c2ccc3c(c2)OCCO3)CC1 | 76.4% | –
CNS(=O)(=O)c1cccc(C(=O)OCC(=O)N2c3ccccc3NC(=O)C2(C)C)c1 | 10.5% [at 12.7 µM] | –
O=c1oc2ccccc2cc1-c1csc(Nc2ccc(O)cc2)n1 | – | 12.6 µM (active)
CC1(C)SC2c3ccccc3C(=O)N2[C@@H]1C(=O)NCc1ccco1 (stereo partly specified) | -4.15% | –
CCc1c(C)nc(N2CCN(Cc3ccccc3)CC2)[nH]c1=O | -41.6% [at 12.7 µM] | –
COC(=O)c1ccc(NC(=O)CSc2nnc(Cc3cccn3C)n2-c2ccc(F)cc2)cc1 | – | 44.7 µM (active)
CCOC(=O)c1ccc(NC(=O)C2CC(=O)N(c3ccc(C(C)C)cc3)C2)cc1 (stereo unspecified) | -25.6% | –
CC(=O)Nc1ccc(S(=O)(=O)NNC(=O)CCc2ccccc2)cc1 | -29% [at 12.7 µM] | –
COc1ccc(NC(=S)Nc2ccc(S(N)(=O)=O)cc2)c(C)c1 | -45.2% [at 102 µM] | –
Clc1c(OCCCn2ccnc2)ccc2ccccc12 | – | 79.4 µM (active)
COc1cccc(COC(=O)C2CCN(S(=O)(=O)c3ccc(Cl)cc3)CC2)c1OC | -3.42% | –
Cc1ccc2nc(-c3ccc(Br)cc3)cn2c1 | -9% [at 102 µM] | –
Cn1c(=NC(=O)CSCC(=O)N2CCCCC2)sc2ccccc21 | 8% | –
CCOC(=O)c1c(NC(=O)CCC(=O)NCc2ccco2)sc2c1CCCC2 | 6.67% | –
CC1CCN(C(=S)c2cccc(O)c2)CC1 | – | 14.1 µM (active)

Structure (SMILES) | activity, negative = inhibition | Potency
COCCCNCCOCCOc1ccc(Cl)cc1Br | – | 10 µM (active)
O=C(CN1CCN(CC(=O)Nc2ccc3c(c2)OCO3)CC1)Nc1ccc(F)cc1 | -4.1% [at 2.33 µM] | –
COc1cccc(NC(=O)COC(=O)/C=C/c2ccco2)c1 | 13.7% [at 2.33 µM] | –
COc1ccccc1CNS(=O)(=O)c1cc(Br)cc2c1N(C(C)=O)C(C)C2 (stereo unspecified) | 2.53% | –
CCCn1c(N)c(N(CCOC)C(=O)C2CCCC2)c(=O)[nH]c1=O | 15% [at 2.33 µM] | –
O=[N+]([O-])c1cc(S(=O)(=O)N2CCCC2)ccc1NN=C1CCCC1 | 2.51% | –
CC(C)[C@@H]1COC(c2cccc(C3=N[C@H](C(C)C)CO3)c2)=N1 | 55% [at 102 µM] | –
CC1=NN(c2ccc(Cl)c(C(=O)O)c2)C(=O)/C1=C/c1ccc(-c2ccccc2[N+](=O)[O-])o1 | – | 31.6 µM (active)
Cc1csc2nc(COC(=O)c3ccc(NC(=O)COc4ccccc4F)cc3)cc(=O)n12 | 6.31% [at 12.7 µM] | –
CCOc1ccc(CCNC(=O)c2ccc3c(c2)sc2nc(-c4ccc(F)cc4)cn23)cc1OCC | 1.74% | –
CCC[C@H]1CCCC/C=C\CCCC(=O)OCCN1C(=O)OC(C)(C)C | 5.32% [at 2.33 µM] | –
COc1ccc(N(C(=O)c2cccnc2)S(=O)(=O)c2ccc3c(c2)n(C)c(=O)n3C)cc1 | -0.924% [at 12.7 µM] | –
CSCCC(NC(=O)c1ccccc1)C(=O)N1CCCCCCC1 (stereo unspecified) | 35.6% [at 12.7 µM] | –
O=C(Cn1c(=O)n(Cc2cccs2)c(=O)c2cccnc21)Nc1ccc(F)cc1 | 4.79% | –
O=C(NCC(=O)N1CCCCCCC1)c1ccccc1Cl | 8.52% [at 12.7 µM] | –
Cn1c(=O)[nH]c(=O)c2c1[nH]c(=S)n2Cc1ccccc1 | -14.7% [at 2.33 µM] | –
COc1cc(Br)c(-c2sc(Nc3ccccc3)n[n+]2-c2ccccc2)cc1OC | – | 28.2 µM (active)
O=C(CSc1nccn1Cc1ccc(Cl)cc1)NCc1ccccc1 | -22.1% | –
Cc1cc(NC(=O)C2CCC(CNS(=O)(=O)c3ccc(Br)s3)CC2)ccc1Br (stereo unspecified) | -2.51% | –
Cc1nc(C)c(C(=O)Nc2cccc(C)c2C)o1 | – | 44.7 µM (active)
O=C(O)c1ccccc1-c1ccccc1C(=O)Nc1cccc2ccccc12 | 8.04% | –
CCC1=Nc2cc(C(=O)NCCCOC(C)C)ccc2Sc2ccc(C)cc21 | 1.84% | –
Cc1ccc(NC(=O)C2CCN(S(=O)(=O)c3cc(-c4noc(C)n4)ccc3C)CC2)c(C)c1 | 2.07% | –
COc1cc(C2c3c(oc4ccccc4c3=O)C(=O)N2c2nc(C)c(C)s2)ccc1O (stereo unspecified) | 2.3% | –

Structure (SMILES) | activity, negative = inhibition | Potency
Cc1c(C(=O)NCC(c2ccco2)N2CCCC2)oc2ccc(Cl)cc12 (stereo unspecified) | 0.391% | –
CCOc1ccc(N(C(=O)c2snc(C(N)=O)c2N)C(C(=O)NCC2CCCO2)c2c[nH]c3ccccc23)cc1 (stereo unspecified) | – | 39.8 µM (active)
COC(=O)C(C)C1Sc2ccccc2NC1=O (stereo unspecified) | 14.7% [at 12.7 µM] | –
Cc1ccc(C)c(NC(=O)CN(C)C(=O)c2ccc3ncsc3c2)c1 | -26.8% [at 102 µM] | –
O=C1CSC2(C(=O)N(Cc3ccccc3)c3ccccc32)N1c1cccc(F)c1 (stereo unspecified) | -26.1% | –
CC(=O)c1cccc(NC(=O)CSc2nc3c(c(=O)[nH]2)CCC3)c1 | -8.01% | –
CC1CCN(C(=O)/C(=C\c2ccccc2)NC(=O)c2ccccc2)CC1 | 4.64% [at 102 µM] | –
COc1ccc(C(=O)NCC2CCCCC2)cc1S(=O)(=O)N1CCCC1 | -36.7% [at 12.7 µM] | –
O=C(O)/C=C/c1ccc(OCCCF)cc1 | 0.243% [at 102 µM] | –
CCCN1CCN(CCCNC(=O)c2ccc3nc(Cc4ccccc4)oc3c2)CC1 | 4.53% | –
COc1cccc(N2C(=O)CN(Cc3ccccc3)C2=S)c1 | 23.1% [at 102 µM] | –
O=c1c([N+](=O)[O-])cc(C(F)(F)F)cn1Cc1cccc(Cl)c1 | 71.8% | –
CCc1ccccc1N(C)C(=O)C1CCCN(c2ncnc3onc(-c4ccc(F)cc4)c23)C1 (stereo unspecified) | -6.79% | –
Cc1ccc(C(=O)Oc2ccc(C(=S)N3CCOCC3)cc2)cc1 | 10.7% [at 2.33 µM] | –
COc1ccccc1C(=O)NCCC(=O)NC1=NCCS1 | 43% [at 12.7 µM] | –
CNS(=O)(=O)c1cccc(C(=O)OCCCC(=O)c2ccccc2)c1 | -6.99% [at 12.7 µM] | –
O=S(=O)(Nc1cc(S(=O)(=O)N2CCOCC2)ccc1N1CCCC1)c1cccs1 | – | 20 µM (active)
Cc1ccccc1-c1n[nH]c(=S)n1/N=C/c1ccc(-c2ccccc2Br)o1 | – | 12.6 µM (active)
O=C(c1ccccc1)c1ccc2nc(N3CCCCC3)c3nncn3c2c1 | – | 44.7 µM (active)
Cc1ccc2oc(C(=O)Nc3ccc(S(=O)(=O)N4CCCCCC4)cc3)cc(=O)c2c1 | 11.5% | –
COc1ccc(C2=NN(C(=O)CSc3nc(=O)n4ccc(C)cc4n3)C(c3ccc(C)cc3)C2)cc1 (stereo unspecified) | 4.89% [at 2.33 µM] | –
O=C(c1cc(COc2ccc(F)c(F)c2)on1)N1CCOCC1 | -4.01% [at 0.501 µM] | –
COCCNc1cc(NCCOC)c([N+](=O)[O-])cc1[N+](=O)[O-] | -5.08% | –
O=C(CSc1nnc(-c2cccnc2)n1Cc1ccco1)c1ccc(Cl)c(Cl)c1 | – | 50.1 µM (active)

— PubChem BioAssay AID504332 (National Center for Advancing Translational Sciences (NCATS), 2011)
